Test results published in PubChem BioAssay (Tox21).
Values without a mark were called inactive. Records with an inconclusive call do not appear. A call without a number means that no potency is given here. Activity calls are given as the source filed them. Unless noted, calls come from the whole dose curve; as a rule, active = well fitted curve in the direction sought with a large enough effect in the repeat runs; inconclusive = weak or mixed curves; inactive = no such curve, though single readings can be large; an effect the other way counts as inactive or inconclusive.

How the values were obtained:
[1] = qHTS assay to identify small molecule antagonists of the estrogen related receptor (ERR) signaling pathway (AID 1224819; note: nearly all actives have a fitted effect of over 50% in size; note: potency is the fitted concentration of half-maximal effect)
Summary of the method: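 ERR reporter cells were plated at 2,000 cells/well and left 6 h at 37 C/5% CO2 before pin-tool transfer of compounds in DMSO. After 18 h at 37 C, One-Glo was added and luminescence was read 30 min later at room temperature.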

[2] = qHTS assay to identify small molecule agonists of the estrogen related receptor (ERR) signaling pathway (AID 1224820)
Summary of the method: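 An ERR cell line provided by NTP was seeded at 2,000 cells per well and allowed to settle for 6 h before compounds in DMSO were added. After 18 h at 37 C, luciferase activity was measured by One-Glo luminescence.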

[3] = test system: estrogen-related receptor alpha (ERRalpha) with PGC-1alpha coactivator, human; test: qHTS assay to identify small molecule antagonists of the estrogen related receptor signaling pathway with the pleiotropic PPARgamma coactivator (PGC) (AID 1224821; calls by dose curve; note: nearly all actives have a fitted effect of over 50% in size; note: potency is the fitted concentration of half-maximal effect)
Summary of the method: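 A PGC/ERR cell line supplied by NTP is seeded, allowed 6 h at 37 C, and treated with test compounds in DMSO for 18 h. Signal is then measured as luciferase luminescence using One-Glo.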

[4] = qHTS assay to identify small molecule antagonists of the estrogen related receptor signaling pathway with the pleiotropic PPARgamma coactivator (PGC) cell viability counter screen (AID 1224822;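 note: series mostly up to about 46 µM; viability read after 17.5 h compound exposure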)
Summary of the method: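 Viable cell signal (CellTiter-Fluor, 30 min, 37 C/5% CO2) was measured in PGC/ERR cells after a 17.5 h compound incubation.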

[5] = qHTS assay to identify small molecule agonists of the estrogen related receptor signaling pathway with the pleiotropic PPARgamma coactivator (PGC) (AID 1224823)
Summary of the method: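 Compounds dissolved in DMSO are added by pin tool to PGC/ERR cells that have settled for 6 h, and incubation continues 18 h at 37 C. Reporter output is measured as One-Glo luminescence.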

[6] = qHTS assay to identify small molecule antagonists of the estrogen related receptor (ERR) signaling pathway - cell viability counter screen (AID 1224818);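 note: series mostly up to about 46 µM; viability measured after 17.5 h of compound exposure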
Summary of the method: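 Cytotoxicity check run alongside the ERR antagonist screen: cells exposed to test compounds 17.5 h at 37 C, viability taken as CellTiter-Fluor fluorescence intensity.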

[7] = qHTS assay to test for compound auto fluorescence at 590 nm (red) in HepG2 cells (AID 720674)
Summary of the method: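 Compound auto-fluorescence is scored relative to Rose Bengal sodium, measured at 540/590 nm in live HepG2 cultures after 1 hr compound contact (37 C, 5% CO2).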

[8] = qHTS assay to test for compound auto fluorescence at 535 nm (green) in HepG2 cells (AID 720675)
[9] = qHTS assay to test for compound auto fluorescence at 460 nm (blue) in HEK293 cells (AID 720678)
Summary of the method: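 Blue-channel (Ex/Em 405/460 nm) intensity measured in HEK293 cultures after overnight compound exposure at 37C; signal expressed relative to triamterene. Cells plated 2,000 per well in 10% dialyzed FBS medium and allowed 4-5 hr to attach.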

[10] = qHTS assay to test for compound auto fluorescence at 590 nm (red) in HEK293 cells (AID 720679)
Summary of the method: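 Red-channel autofluorescence (Ex/Em 540/590 nm; Rose Bengal sodium reference) was measured after overnight 37C, 5% CO2 exposure of attached HEK293 cells, 2,000 per well in medium with 10% dialyzed FBS.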

[11] = qHTS assay to test for compound auto fluorescence at 535 nm (green) in HEK293 cells (AID 720680)
[12] = qHTS assay to test for compound auto fluorescence at 460 nm (blue) in HEK293 cell free culture (AID 720681)
Summary of the method: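 Test compounds were pinned into cell-free culture medium (DMEM with 10% FBS) and fluorescence was read directly at Ex/Em 405/460 nm. Signals were expressed as fluorescence equivalents of triamterene, with DMSO vehicle as control.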

[13] = qHTS assay to test for compound auto fluorescence at 590 nm (red) in HEK293 cell free culture (AID 720683)
Summary of the method: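 Tox21 10K library compounds were pinned into cell-free DMEM with 10% FBS and fluorescence was read at excitation 540 nm. Activity is expressed as Rose Bengal sodium equivalency.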

[14] = qHTS assay to test for compound auto fluorescence at 590 nm (red) in HepG2 cell free culture (AID 720684)
Summary of the method: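 Readout: intrinsic compound fluorescence at 590 nm emission after 540 nm excitation, scaled to Rose Bengal sodium. Matrix was cell-free MEM with 10% FBS; DMSO vehicle wells served as control.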

[15] = qHTS assay to test for compound auto fluorescence at 460 nm (blue) in HepG2 cell free culture (AID 720685)
Summary of the method: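 Cell-free plates of MEM plus 10% FBS received 23 nL compound or DMSO vehicle; blue-channel (405/460 nm) intensity scored against triamterene as reference fluorophore.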

[16] = qHTS assay to test for compound auto fluorescence at 535 nm (green) in HepG2 cell free culture (AID 720686)
[17] = test system: thyroid hormone receptor (rat, GH3 cells); test: qHTS assay to identify small molecule agonists of the thyroid receptor (TR) signaling pathway (AID 743066; calls by dose curve)
Aromatase (Homo sapiens) = Aromatase (Homo sapiens) (UniProt P11511); test: qHTS assay to identify aromatase inhibitors (AID 743083); note: series mostly up to about 70 µM; nearly all actives have a fitted effect of over 55% in size
Aromatase (Homo sapiens), sequence (P11511 whole entry, looked up): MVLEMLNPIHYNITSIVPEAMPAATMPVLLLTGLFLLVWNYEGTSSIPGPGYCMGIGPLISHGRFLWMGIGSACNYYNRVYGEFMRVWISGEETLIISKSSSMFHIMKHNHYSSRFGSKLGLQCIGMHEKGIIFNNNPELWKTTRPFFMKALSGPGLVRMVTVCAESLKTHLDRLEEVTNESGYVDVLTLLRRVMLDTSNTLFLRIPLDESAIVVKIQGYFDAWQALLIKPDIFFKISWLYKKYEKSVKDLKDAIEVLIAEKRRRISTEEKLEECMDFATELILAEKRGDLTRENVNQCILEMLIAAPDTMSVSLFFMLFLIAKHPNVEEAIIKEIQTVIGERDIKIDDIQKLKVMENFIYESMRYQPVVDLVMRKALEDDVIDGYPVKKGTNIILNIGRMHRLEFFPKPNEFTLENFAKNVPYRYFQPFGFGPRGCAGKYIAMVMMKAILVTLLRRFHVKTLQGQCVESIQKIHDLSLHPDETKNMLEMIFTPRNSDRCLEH

[18] = target: Luciferin 4-monooxygenase (Photinus pyralis) (UniProt P08659); test: qHTS assay to identify small molecule inhibitors of firefly luciferase (AID 1224835); note: series mostly up to about 120 µM; nearly all actives have a fitted effect of over 25% in size
Luciferin 4-monooxygenase (Photinus pyralis), sequence (P08659 whole entry, looked up): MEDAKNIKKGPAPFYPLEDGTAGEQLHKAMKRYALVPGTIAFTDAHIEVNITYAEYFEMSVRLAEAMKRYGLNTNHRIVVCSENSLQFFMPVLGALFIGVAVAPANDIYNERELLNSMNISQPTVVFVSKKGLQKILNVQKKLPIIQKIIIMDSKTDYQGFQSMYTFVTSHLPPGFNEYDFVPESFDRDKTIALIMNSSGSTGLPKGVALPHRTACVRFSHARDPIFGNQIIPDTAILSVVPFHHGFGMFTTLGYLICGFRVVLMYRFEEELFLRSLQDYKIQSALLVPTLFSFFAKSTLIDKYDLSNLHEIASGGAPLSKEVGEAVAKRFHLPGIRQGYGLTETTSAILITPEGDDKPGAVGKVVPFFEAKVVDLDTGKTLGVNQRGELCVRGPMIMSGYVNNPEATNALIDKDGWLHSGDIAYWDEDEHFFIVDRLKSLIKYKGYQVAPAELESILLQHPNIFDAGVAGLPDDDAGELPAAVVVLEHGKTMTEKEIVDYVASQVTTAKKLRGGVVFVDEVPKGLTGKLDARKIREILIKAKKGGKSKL
Summary of the method: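 Quantitative HTS format; KM concentrations of both substrates. Purified P. pyralis FLuc activity quantified from luminescence images.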

[19] = qHTS RealTime-Glo MT Cell Viability Assay in HEK293 cells - 0 hour (AID 1224880); note: top concentration of the series differs between compounds; nearly all actives have a fitted effect of over 45% in size
Summary of the method: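 Measured as luminescence from the same continuously cultured HEK293 wells at successive time points (0, 8, 16, 24, 32, 40 h) after compound addition. Reagent present from seeding; dosing at 5 h; incubation 37 C.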

[20] = qHTS assay to identify small molecule antagonists of the sonic hedgehog signaling (Shh) pathway (AID 1259369; calls by dose curve; note: nearly all actives have a fitted effect of over 45% in size)
Summary of the method: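 Gli1 transcriptional reporter (firefly Luc) in NIH/3T3 background, conditioned-medium activated. 24hr exposure, luminescence endpoint.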

[21] = qHTS assay to identify small molecule antagonists of the progesterone receptor (PR) signaling pathway - cell viability counter screen (AID 1346798); note: series mostly up to about 92 µM; nearly all actives have a fitted effect of over 50% in size
Summary of the method: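 PR-UAS-bla HEK293T cells in medium with 2% charcoal-stripped FBS were treated with compounds plus R5020 for 16 hr at 37C. Cell viability was then read by CellTiter-Glo luminescence after 30 min at room temperature in the same wells.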

Structure (SMILES): C[N+]1(C)CCC(OC(=O)C(c2ccccc2)c2ccccc2)CC1
- Potency [1]: inactive
- Potency [2]: inactive
- Potency [3]: inactive
- Potency [4]: inactive
- Potency [5]: inactive

Structure (SMILES): CN1C2CCC1CC(OC(=O)c1cc(Cl)cc(Cl)c1)C2 (centres undefined)
- Potency [6]: inactive
- Potency [4]: inactive

Structure (SMILES): CCS(=O)(=O)Nc1cccc(C(=C2CCCCC2)c2cnc[nH]2)c1
- Potency [6]: inactive
- Potency [2]: inactive
- Potency [5]: inactive

Structure (SMILES): C=CCN1C[C@@H](C)N([C@H](c2ccc(C(=O)N(CC)CC)cc2)c2cccc(OC)c2)C[C@@H]1C
- Potency [1]: 26.6 µM (active)
- Potency [2]: inactive
- Potency [3]: inactive
- Potency [4]: inactive
- Potency [5]: inactive

Structure (SMILES): Cc1nccc2c1[nH]c1ccccc12
- Potency [6]: inactive
- Potency [2]: inactive
- Potency [5]: inactive

Structure (SMILES): C[N+]1(C)CCc2cc3c(cc2[C@H]1[C@@H]1OC(=O)c2c1ccc1c2OCO1)OCO3
- Potency [1]: inactive
- Potency [2]: inactive
- Potency [3]: inactive
- Potency [4]: inactive
- Potency [5]: inactive

Structure (SMILES): Nc1cc2c(ncn2CCOCP(=O)(O)O)c(=O)[nH]1
- Potency [6]: inactive
- Potency [3]: inactive
- Potency [5]: inactive

Structure (SMILES): CC(=O)[C@H]1CCC2C3CC[C@H]4C[C@H](O)CC[C@]4(C)C3CC[C@@]21C (some centres undefined)
- Potency [6]: inactive
- Potency [2]: inactive
- Potency [5]: inactive

Structure (SMILES): OC1CCCCC1N1CCC(c2ccccc2)CC1 (centres undefined)
- Potency [1]: inactive
- Potency [2]: inactive
- Potency [3]: inactive
- Potency [4]: inactive
- Potency [5]: inactive

Structure (SMILES): CC(C)(C)c1cc(C=C(C#N)C#N)cc(C(C)(C)C)c1O
- Potency [1]: 0.276 µM (active)
- Potency [2]: inactive
- Potency [3]: 181 nM (active)
- Potency [5]: inactive

Structure (SMILES): COC(=O)N1CCN(C(=O)Cc2ccc(Cl)c(Cl)c2)C(CN2CCCC2)C1 (centres undefined)
- Potency [1]: inactive
- Potency [2]: inactive
- Potency [3]: inactive
- Potency [4]: inactive
- Potency [5]: inactive

Structure (SMILES): OCc1cnc[nH]1
- Potency [1]: inactive
- Potency [2]: inactive
- Potency [4]: inactive
- Potency [5]: inactive

Structure (SMILES): NCC(O)c1cc(O)c(O)cc1F (centres undefined)
- Potency [1]: inactive
- Potency [2]: inactive
- Potency [3]: inactive
- Potency [4]: inactive
- Potency [5]: inactive

Structure (SMILES): C[N+](C)(C)CCOC(=O)CBr
- Potency [1]: inactive
- Potency [3]: inactive
- Potency [4]: inactive
- Potency [5]: inactive

Structure (SMILES): C=CCN1CC[C@]23CCCCC2[C@H]1Cc1ccc(O)cc13 (some centres undefined)
- Potency [1]: inactive
- Potency [3]: inactive
- Potency [4]: inactive
- Potency [5]: inactive

Structure (SMILES): CCCN(CCC)[C@H]1CCc2c(F)ccc(O)c2C1
- Potency [1]: inactive
- Potency [3]: inactive
- Potency [5]: inactive

Structure (SMILES): Cc1ccc(O)cc1C
- outcome [7]: inactive
- Potency [8]: inactive
- Potency [9]: inactive
- outcome [10]: inactive
- Potency [11]: inactive
- Potency [12]: inactive
- outcome [13]: inactive
- outcome [14]: inactive
- Potency [15]: inactive
- Potency [16]: inactive
- Potency [17]: inactive
- Potency (Aromatase (Homo sapiens)): inactive
- Potency [18]: inactive
- outcome [19]: inactive
- Potency [20]: inactive
- Potency [21]: inactive
